Algae TAG accum: increases triacylglycerol in Chlamydomonas reinhardtii; Chlamydomonas reinhardtii TAG, Nile Red fluorescence, 72 h; calls only at 10 µM (by protocol); 44,000 compounds, 0.84% hits; call rule not given here;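 note: hits raise Nile Red signal meaning more stored TAG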
Numbers without * were called inactive; i = inactive; + = active, no number. Shown is part of a subset that was picked to be rich in hits.

SMILES	Algae TAG accum
O=C(Nc1ccccc1F)c1c(F)c(F)c(F)c(F)c1F	i
O=[N+]([O-])c1ccccc1OCCCN1CCOCC1	i
C(#CC1CC1)CN1CCOCC1	i
O=C(Nc1ccc(Cl)cc1F)c1ccc(C(=O)Nc2ccc(Cl)cc2F)cc1	i
CN1CCN(CCOCCOc2c(Cl)cc(Cl)cc2Cl)CC1	i
O=C(CSc1ccccc1C(=O)O)Nc1ccccc1F	i
CC(C)Sc1nnnn1-c1ccc(Cl)cc1	i
NC(=O)C1CCN(C(=O)COc2ccc(Br)cc2)CC1	i
O=[N+]([O-])c1ccc(CN2CCN(c3ccccc3)CC2)o1	i
CCOc1cccc(OCCN2CCOCC2)c1	i
Cc1c(Cl)cccc1NC(=O)C(CC(=O)O)Cc1ccc(Cl)cc1 (stereo not drawn)	i
O=[N+]([O-])c1ccc(CNC2CCCCCC2)cc1	+
CCN(CC)S(=O)(=O)c1ccc(Cl)c(C(=O)NCC(=O)O)c1	i
Brc1cccc(OCCN2CCOCC2)c1	i
O=C1CC(N2CCN(Cc3ccc4c(c3)OCO4)CC2)C(=O)N1CCc1ccccc1 (stereo not drawn)	+
COc1ccc(Cc2cnc(NC(=O)Cc3ccccc3)s2)cc1	i
COc1ccc(NC(=O)CN(c2ccc(Cl)c(Cl)c2)S(C)(=O)=O)c(OC)c1	i
COc1ccc(OCC(=O)Nc2cc(OC)c(OC)cc2C(=O)O)cc1	i
Cc1ccccc1OCC(=O)Nc1ccccc1[N+](=O)[O-]	i
C=C(C)CN(CC)C(=O)C1CCN(Cc2cccnc2)CC1	i
N#C/C(=C\c1ccc([N+](=O)[O-])cc1)c1nc(-c2ccc(Br)cc2)cs1	i
CN(C(=O)CSc1nnc(-c2ccco2)o1)c1ccccc1	i
CN1CCCN(Cc2ccco2)CC1	i
O=C(O)c1ccc(C(=O)c2cccc([N+](=O)[O-])c2)cc1	i
Cc1ccc(C(=O)Nc2ccccc2C(=O)NCCC(=O)O)cc1	i
SMILES	Algae TAG accum
Cc1cc(Br)ccc1OCCCCN1CCN(C)CC1	+
CN1CCN(CC#CC=C(c2ccccc2)c2ccccc2)CC1	+
O=S(=O)(Nc1ccccc1I)c1cc(Cl)ccc1Cl	i
C(=C\c1ccccc1)/CN1CCN(C2C3CC4CC(C3)CC2C4)CC1 (stereo not drawn)	+
CC(=O)NCCOc1ccc(C)cc1Br	i
Cc1nnc(N2C(=O)C(O)=C(C(=O)c3cccs3)C2c2ccc(Cl)c(Cl)c2)s1 (stereo not drawn)	i
C=CCn1c(SCC(=O)O)nnc1-c1ccccc1	i
Fc1ccc(N2CCN(Cc3ccsc3)CC2)cc1	+
CC1CN(S(=O)(=O)c2cc([N+](=O)[O-])ccc2N2CCCCCC2)CC(C)O1 (stereo not drawn)	i
Nc1ccc(Oc2ccc(N)c(N)c2)cc1	i
Cc1ccc(OCCCCn2ccnc2)c(Br)c1	i
CCOc1ccc(OCCOCCN2CCOCC2)cc1	i
COc1ccccc1Cn1c(C(C)O)nc2ccccc21 (stereo not drawn)	+
COc1ccc(Br)cc1CN1CCN(C(=O)c2ccc([N+](=O)[O-])cc2)CC1	i
CC(=O)C1=C(O)C(=O)N(c2ccccc2)C1c1ccccc1 (stereo not drawn)	i
Cc1ccc(C)c(N2CCN(Cc3ccc(C)s3)CC2)c1	i
Ic1ccc(OCCCn2ccnc2)cc1	i
Cc1ccc(NC(=O)CCC(=O)O)c(C)c1	i
O=C(COc1ccc(Cl)cc1)N1CCN(c2cccc(Cl)c2)CC1	i
Cc1cc(C(=O)NCc2cccnc2)ccc1[N+](=O)[O-]	i
NC(=O)c1cc(NC(=O)c2cccs2)ccc1N1CCCCC1	i
Cc1ccc2nc(/C(C#N)=C\c3ccccc3OCC#N)[nH]c2c1	i
Cc1ccc(C(C)(C)C)c(OCCCCN2CCN(C)CC2)c1	i
CS(=O)(=O)N(Cc1ccccc1Cl)c1ccc(C(=O)Nc2cccnc2)cc1	i
CCC(C)c1ccccc1OCCCCN1CCCC1 (stereo not drawn)	+
SMILES	Algae TAG accum
Clc1cc(Br)ccc1OCCCCN1CCCC1	i
Cc1ccc(CN(C)C2CCN(C)CC2)s1	+
Cc1cc(Cl)cc(C)c1OCCn1ccnc1	+
C(#CC12CC3CC(CC(C3)C1)C2)CN1CCOCC1	+
O=C(NC1CCN(Cc2ccccc2)CC1)c1ccccc1Br	i
Cc1ccc(CN2CCC(C(=O)N3CCN(c4cccc(C)c4C)CC3)CC2)o1	i
Cc1onc(-c2ccccc2Cl)c1C(=O)NC12CC3CC(CC(C3)C1)C2	i
Oc1ccccc1CNCCC12CC3CC(CC(C3)C1)C2	+
Cc1ccc(NC(=O)c2ccc(Cl)cc2)c(C)c1	i
Clc1ccc(Cl)c(OCCCCN2CCNCC2)c1	+
COc1cccc(OC)c1C(=O)N1CCN(C(=O)CC(C)C)CC1	i
COc1ccc(CNC(=O)c2ccccc2SCc2ccccc2)cc1	i
COc1ccccc1N1CCN(C(=O)c2ccc(Cl)cc2Cl)CC1	i
C/C(=C\c1ccccc1)CN1CCN(C)CC1	+
O=C1c2ccccc2C(=O)N1CN1CCN(Cc2ccc3c(c2)OCO3)CC1	i
O=C(Nc1ccc(NS(=O)(=O)c2ccccc2)cc1)c1ccccc1	i
CCC(CC)C(=O)Nc1ccc(C(=O)Nc2nccs2)cc1	+
Cc1ccccc1C(=O)Nc1ccccc1C(=O)NCc1ccccc1	i
Cc1ccccc1OCC(O)CNS(=O)(=O)c1ccccc1C(=O)O (stereo not drawn)	i
Cc1ccc(C(=O)Nc2cc(C)c(O)cc2C)cc1	i
COc1ccc(OC)c(NC(=O)C(=O)NCc2ccccc2)c1	i
CN1CCN(NC(=O)c2ccc([N+](=O)[O-])cc2Cl)CC1	i
Cc1cccc(OCCN2CCOCC2)c1C	i
Cc1c(NC(=O)c2c(F)c(F)c(F)c(F)c2F)c(=O)n(-c2ccccc2)n1C	+
O=C(NCc1ccccc1)/C(=C\c1ccco1)NC(=O)c1ccco1	i
SMILES	Algae TAG accum
CN1CCN(CC(O)COc2ccc(Cl)cc2Cl)CC1 (stereo not drawn)	i
COc1ccc(C(=O)Nc2ccc(OC)c(Cl)c2)c(OC)c1	i
COc1ccc(C2C(C(=O)c3ccco3)=C(O)C(=O)N2CCN(C)C)cc1OC (stereo not drawn)	i
O=C(Nc1ccc(O)c(-c2nc3ccccc3o2)c1)c1ccc([N+](=O)[O-])cc1	i
O=C(O)CCC(=O)Nc1cc(Br)c2c(c1)OCCO2	i
Cc1ccc(C(O)=C2C(=O)C(=O)NC2c2ccc(Br)cc2)cc1 (stereo not drawn)	i
Cc1ccc2c(=O)c(C(=O)c3ccco3)coc2c1	i
COc1ccc(CN2CCN(Cc3cccc(OC)c3OC)CC2)cc1	i
COc1ccc(CN2CCN(Cc3ccc4c(c3)OCO4)CC2)c(OC)c1	i
O=[N+]([O-])c1ccc(OCCCCN2CCOCC2)cc1	+
C(=C\c1ccccc1)/CN1CCN(C2CCN(CCc3ccccc3)CC2)CC1	i
